# The whole screen tested about 69,000 compounds, of which about 8,600 (12%) showed an effect of 50% or more. This is one part of a sample in which strong results are shown more often than they occur.
# System: Plasmodium berghei
# Test: Screen against P. berghei liver stage (PbLuc), transformed with Luciferase, at 10uM
# Type: functional, HepG2
# Conditions: tested at 10 uM
row,Structure (SMILES),INHIBITION
1,CCSCc1cccc(NCc2cccnc2)c1,61.6%
2,COc1ccc(C(=O)N2CCC(Nc3ccc(C)nn3)CC2)cc1,42%
3,CC(=O)N[C@@H]1CN(Cc2oc3ccccc3c2C)C[C@H]1c1ccc(C)o1,37.7%
4,CC(C)(C)C(=O)N1CCC(c2noc(C3CCC(=O)N3)n2)CC1 (configuration not stated),-17.9%
5,CN(C)CCN(C)C(=O)c1ccccc1-n1cc(CN(C)C)cn1,1.5%
6,COc1ccccc1N1CCN(C(=O)COc2c(C)occc2=O)CC1,1.04%
7,O=C(NCCN1CCOCC1)c1cc(COc2ccccc2F)[nH]n1,63.7%
8,Cc1ncc2c(n1)CN(Cc1nc(-c3ccsc3)oc1C)CC2,-4.92%
9,CN1CCN(C(=O)c2cc3c(s2)CCN3C(=O)C2CC2)CC1,-29.8%
10,CCc1noc(CN2CCN(C(=O)N(C)C)CC2)n1,-27.3%
11,CS(=O)(=O)NCCn1ccc(-c2cccs2)n1,22.5%
12,CCC(=O)NC1CCN(c2cccc(CC)c2)CC1,50.4%
13,CSC(C)C(=O)N(C)CC(=O)Nc1ccc(Br)cn1 (configuration not stated),-17.6%
14,Cc1cc2c(=O)n3c(nc2s1)CCN(Cc1cnc(C(C)C)nc1)CC3,43.7%
15,CC(=O)Nc1nc(CN2CCn3c(nnc3C(C)C)C2)cs1,-24.3%
16,COCCO[C@@H]1CCN(Cc2csc(C)n2)[C@H]1Cc1ccccc1,18.1%
17,CCc1ccsc1C(=O)N1CCCN(Cc2cscn2)CC1,-16%
18,O=C(CCCn1cccn1)N1CCCC(n2cncn2)C1 (configuration not stated),12.9%
19,COc1ccc(CN2CCc3ncnc(C4CCOC4)c3CC2)cc1 (configuration not stated),24.6%
20,CCn1ccnc1CN1CCCN(C(=O)c2cnn(C)c2)CC1,-21.21%
21,CC(NC(=O)CNc1cc2c(cc1Cl)OCCO2)c1ccco1 (configuration not stated),-10.3%
22,O=C(CN1C(=O)CCNC1=O)N1CCOC(c2ccc(F)cc2)C1 (configuration not stated),-141%
23,Cc1cccc(N2CCN(C(=O)CCc3ccsc3)C(C)C2)n1 (configuration not stated),-16.8%

row,Structure (SMILES),INHIBITION
1,COc1cc(C(=O)N2CCCC(n3cncn3)C2)ccc1C (configuration not stated),-16%
2,CC(=O)Nc1ccc2c(c1)CN(C(=O)c1ccco1)CC2,55.7%
3,CN1CCC(CN2CCC3(CCCN(Cc4ccoc4)C3)C2=O)CC1 (configuration not stated),1.34%
4,Cc1sc2ncnc(N3CCC(N(C)Cc4cnn(C)c4)CC3)c2c1C,61.2%
5,CC(Cc1c(F)cccc1F)NC(=O)NCc1ncnn1C (configuration not stated),51.4%
6,CCN1CCN(C2CCN(Cc3ncc(C(C)(C)C)o3)CC2)C1=O,42%
7,Cc1ncc2c(n1)CN(CC(=O)NCCOc1ccccc1)CC2,-3.7%
8,O=C(NCc1ccco1)c1nn(C2CCS(=O)(=O)C2)c2c1CCCC2 (configuration not stated),-18.2%
9,c1cc2nc(C3CCNCC3)nn2cc1NC1CCC1,40.3%
10,COc1ccc(CNc2c(C)nn(C(C)C)c2C)cc1,69.3%
11,CCNc1ncc(C(=O)NCCc2csc(-c3ncccn3)n2)cn1,56.6%
12,CC(=O)Nc1nc(C2CCN(C(C)C)CC2)cs1,23.4%
13,CC(=O)NCC(=O)N1CCOC2(CCCN(c3cccnc3)C2)C1 (configuration not stated),6.8%
14,O=C(NCc1ccco1)[C@@]12CCO[C@@H]1CCN(CCN1CCCC1)C2,22.4%
15,Cc1ccc(C(=O)N2CCC3(CC2)COC(COc2cccnc2)C3)o1 (configuration not stated),3.69%
16,CCN(CC1CCOC1)C(=O)c1cc(F)ccc1N1CCN(C)CC1 (configuration not stated),7.27%
17,Cc1c(C(=O)N2CCS(=O)(=O)CC2)nnn1-c1ccc2ncccc2c1,46.6%
18,CCN(CC(=O)NC)C(=O)c1sc(Cc2ccccc2)nc1C,-16%
19,Cc1ccccc1CSc1ncccc1C(=O)N(C)C,-13.2%
20,NS(=O)(=O)Cc1ccc(CNc2cncc(-n3cccn3)n2)cc1,11.6%
21,CC(C)Cc1cc(C(=O)NCc2nnc[nH]2)[nH]n1,-21.3%
22,CC(C)c1noc(-c2cccc(OCC(N)=O)c2)n1,-110%
23,CC(=O)N1CCC(c2ccnc(Nc3cncnc3)n2)CC1,-2.11%

row,Structure (SMILES),INHIBITION
1,Cc1cc(NC(=O)CN2CCn3c(nnc3C3CC3)C2)on1,25.3%
2,CS(=O)(=O)CCCSc1cccc(C#N)c1,-9.08%
3,CCc1csc(CNC2CCN(c3ccc(C)cc3)CC2)n1,1.94%
4,Cc1csc(NC(=O)C2CSCCC(=O)N2)n1 (configuration not stated),24.5%
5,COCCOc1ccc(NC(=O)N2CCOC(C(N)=O)C2)cc1F (configuration not stated),15.9%
6,COc1cccc(C(=O)N2CCN(C(=O)CCn3ccnc3)CC2)c1,55%
7,Cn1nnc(NCc2ccc(OCc3ccc(Cl)cc3)cc2)n1,-47.4%
8,Cc1cc(NC2CCc3nc(C)nn3C2)n2ncnc2n1 (configuration not stated),-12.5%
9,Cc1ccc(N2CC[C@H]3OCC[C@@]3(C(=O)NCC3CC3)C2)nn1,12.5%
10,O=C1CC(c2ccc(F)c(F)c2)c2snc(C(=O)O)c2N1 (configuration not stated),27.6%
11,Cc1nnn2c1COC(CNCc1ccccn1)C2 (configuration not stated),39.3%
12,COc1cccc(-c2noc(C3CCN(Cc4cn(C)nc4C)C3)n2)c1 (configuration not stated),84.8%
13,O=C(c1ccc2occc2c1)N1CCC(C(=O)O)(n2cccn2)CC1,60%
14,COc1ccc(-c2noc(C(N)CCSC)n2)cc1 (configuration not stated),36.2%
15,CC(=O)Cc1c(C)nn(-c2cncc(C(N)=O)c2)c1C,-27.5%
16,CC(C)C(=O)NCc1ccc(N(C)C)cc1,-51.5%
17,Cc1nc(C2CCCN2CCCc2nc3ccccc3o2)no1 (configuration not stated),21.6%
18,Cc1cccnc1CN1CC[C@H](Oc2cccc(F)c2)[C@@](C)(O)C1,75.3%
19,Cc1cc(CN2CCc3cncnc3C2)on1,-40.5%
20,Cc1nc(CN2CCN(C(C)c3nc(C4CC4)no3)CC2)oc1C (configuration not stated),4.75%
21,COc1nc2c(cc1C(=O)NCc1noc(-c3ccco3)n1)CCC2,55%
